Bfl-1 A1 inh = caspase 3/7 activation in MEF A1-2A-BIM cells, primary screen, A1 inhibitor project, cell-based, luminescence, HTS. Caspase-Glo 3/7 luminescence, 3 h; percent of clofoctol response, vehicle zero. caspase activation, % (concentration not given with the values). 330,000 compounds, 0.066% hits. AID 2462, 2010;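 active = over half of replicate activation scores above 10%, or exactly half above 10 with the replicate mean above 10; inconclusive = replicate mean below 10 yet half the replicates above 10; inactive = over half of replicates below 10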
Beta cell apopt = inhibitors of cytokine-induced beta cell apoptosis, primary screen, luminescence; 300,000 compounds, 0.8% hits; AID 435005, 2010; protection from apoptosis, % (no concentration beside the values); INS-1E cytokine-induced death, ATP luminescence, 48 h; percent of positive-control rescue, neutral wells zero;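 active = Every replicate reaches about 75%, or at least half do and their mean reaches it too, limit read from the data; inconclusive = At least half of replicates reach the limit but their mean does not; inactive = Under half of replicates reach the limit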;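 also: 0% = cytokine-treated negative control wells and 100% = positive control rescue; higher means more ATP so stronger rescue from cytokine killing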
Mdm2 MdmX PPI = inhibitors of human Mdm2-MdmX association, primary screen, cell-based, luminescence, split luciferase, SaOS-2, uHTS. inhibition, % at 8 µM. 330,000 compounds, 3% hits. SaOS-2 split-luciferase Mdm2/MdmX complementation;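 active = inhibition of at least 50% at 8 µM in the primary screen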
Target sequence (O15151 whole entry, looked up): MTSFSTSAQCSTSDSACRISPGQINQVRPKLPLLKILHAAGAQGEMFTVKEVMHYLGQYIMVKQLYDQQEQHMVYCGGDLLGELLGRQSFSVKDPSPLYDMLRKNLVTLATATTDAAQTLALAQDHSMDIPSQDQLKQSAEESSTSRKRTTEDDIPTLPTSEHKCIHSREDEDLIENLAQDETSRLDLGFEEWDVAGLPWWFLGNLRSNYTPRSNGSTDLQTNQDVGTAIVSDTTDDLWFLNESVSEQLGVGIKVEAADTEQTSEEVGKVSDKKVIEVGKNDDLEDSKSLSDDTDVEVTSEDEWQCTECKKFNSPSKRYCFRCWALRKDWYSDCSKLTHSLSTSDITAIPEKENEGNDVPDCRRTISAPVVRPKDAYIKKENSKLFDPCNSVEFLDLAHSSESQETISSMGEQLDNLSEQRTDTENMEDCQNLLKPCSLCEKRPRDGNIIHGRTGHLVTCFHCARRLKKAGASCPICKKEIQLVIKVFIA
Target sequence (Q00987 whole entry, looked up): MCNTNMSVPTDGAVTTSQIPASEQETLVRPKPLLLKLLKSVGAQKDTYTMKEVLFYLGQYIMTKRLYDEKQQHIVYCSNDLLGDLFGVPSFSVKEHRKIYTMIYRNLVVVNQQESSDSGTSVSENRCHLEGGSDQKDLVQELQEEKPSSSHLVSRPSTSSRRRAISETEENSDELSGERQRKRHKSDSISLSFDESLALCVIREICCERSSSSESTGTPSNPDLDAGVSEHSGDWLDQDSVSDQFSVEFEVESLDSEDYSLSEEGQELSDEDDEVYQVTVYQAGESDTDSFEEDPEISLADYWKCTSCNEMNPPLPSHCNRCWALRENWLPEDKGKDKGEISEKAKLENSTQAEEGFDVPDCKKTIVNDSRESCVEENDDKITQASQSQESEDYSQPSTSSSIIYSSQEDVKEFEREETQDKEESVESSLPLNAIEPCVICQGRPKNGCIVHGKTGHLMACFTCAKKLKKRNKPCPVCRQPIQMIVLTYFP
CSC inhib = cancer stem cell viability inhibitors, primary screen, luminescence. cancer stem cell-like cells viability. 300,000 compounds, 1.1% hits. inhibition, % at 7.5 µM; in the data active = inhibition above about 75%; inconclusive = no clear call, values can overlap the other calls; tested in HMLE shEcad cells
aSyn 5UTR inh = MLPCN primary screen, SNCA 5' untranslated region; inhibition, % (tested at 7.5 µM); alpha-synuclein 5'UTR reporter, inhibitor activity; AID 1813, 2009; 300,000 compounds, 0.82% hits; in the data active = inhibition above about 60%; inconclusive = no clear call, values can overlap the other calls;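 also: H4 neuroglioblastoma cells stably carrying SNCA 5'UTR luciferase fusion; 0% = DMSO wells and 100% = positive control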
Mdm2-MdmX conf = Mdm2-MdmX complex disruptors, retested hits, confirmation, luminescence, single concentration; shares compounds with Mdm2 MdmX PPI; Mdm2-MdmX binding, luminescent assay; inhibition, % at 8 µM; 10,000 compounds, 55% hits; in the data active = inhibition above about 40%
FLuc counter = full-length luciferase signal inhibition, confirmation, counter-screen for Mdm2/MdmX interaction inhibitor project, cell-based, single concentration, SaOS-2; inhibition, % at 8 µM; SaOS-2 full-length luciferase counterscreen, luminescence; 6,200 compounds, 77% hits; shares compounds with Mdm2 MdmX PPI; AID 504607, 2011;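 active = mean inhibition at 8 µM reaching about 37%, which flags the compound as non-specific, limit read from the data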;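 also: p53-null SaOS-2 cells with luciferase driven by a doxycycline-inducible promoter; compound on cells about two nights before reading with doxycycline added after day one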
The depositor's hits bear a star; ? = inconclusive; / = no result given; + = active, no number. Most compounds without a hit are left out; they make up all but 4.1% or so of the library.

SMILES	Bfl-1 A1 inh	Beta cell apopt	Mdm2 MdmX PPI	CSC inhib	aSyn 5UTR inh	Mdm2-MdmX conf	FLuc counter
COc1cccc(NC(=O)CN(C)C(=O)c2cc(-c3cccc(Br)c3)nc3ccccc23)c1	-1	4	70*	36	7	36	/
O=[N+]([O-])c1ccc(O)c(/C=N/NC(=S)Nc2ccc(Cl)cc2Cl)c1	-2	121*	78*	76*	47	48*	41*
CCCNc1nc(-c2ccccc2)c(C(=O)OCC)cc1C#N	-1	5	63*	51	94*	52*	64*
Cc1cccc(NC(=O)c2nc[nH]c2C(=O)N[C@@H](Cc2ccccc2)C(=O)OC(C)(C)C)c1	0	13	64*	-19	-15	26	/
CCOC(=O)c1cc(-c2cccc([N+](=O)[O-])c2)n[nH]1	-1	-6	-4	2	-17	/	/
CCSc1nnc(NC(=O)Cc2cc(OC)c(OC)c(OC)c2)s1	0	0	-8	-9	7	/	/
NC(=S)N=Nc1c(O)n(CCCl)c2ccc(Br)cc12	0	19	25	20	32	/	/
O=C(NCc1ccc(Cl)cc1)C1CCCCN1S(=O)(=O)c1ccccc1 (stereo not given)	-2	2	4	-12	5	/	/
O=c1c(-c2ccccc2)c1-c1ccccc1	/	/	54*	/	-53	12	/
CCC(OC(=O)CNS(=O)(=O)c1ccccc1)C(=O)c1ccccc1 (stereo not given)	0	-9	26	3	11	/	/
CC(C)(C)c1ccc(C(=O)Nc2ccc(NC(=O)c3ccco3)cc2)cc1	0	/	51*	/	-15	16	/
CC1CCCN(S(=O)(=O)c2ccc(NC(=O)C3CCN(C(=O)c4ccco4)CC3)cc2)C1 (stereo not given)	1	-1	-2	-3	13	/	/
O=C(N/N=C/c1cc([N+](=O)[O-])ccc1Cl)c1cc(-c2ccccc2)nc2ccccc12	0	1	32	-20	-1	/	/
CCOC(=O)/C=c1\s/c(=C\c2ccc(C)cc2)c(=O)n1CC(=O)NCc1ccco1	1	10	30	7	6	/	/
COC(=O)c1sc2nc(SCC(=O)N(C)c3ccccc3)n(N)c(=O)c2c1C	-1	15	56*	26	16	8	/
c1csc(-c2nc(NCC3CCCO3)c3ccccc3n2)c1 (stereo not given)	0	-8	6	/	11	/	/
COc1ccc(-c2nc3c(c(=O)n(C)c(=O)n3C)n2CC2CC(c3ccccc3)=NO2)cc1OC (stereo not given)	0	-2	61*	/	-5	45*	89*
NC(=O)C1CCCN(C(=O)CN2C(=O)NC(c3ccccc3)(c3ccccc3)C2=O)C1 (stereo not given)	/	/	0	/	/	/	/
CCN1CCN(S(=O)(=O)c2ccc(OC)c(NC(=O)c3ccccc3F)c2)CC1	1	/	21	-17	21	/	/
O=S(=O)(Cc1ccccc1)NCc1cccnc1	-1	8	17	/	8	/	/
CCC(C)NC(=S)Nc1ccc2nc(N3CCN(CC)CC3)cc(C)c2c1 (stereo not given)	1	-1	52*	42	-95	36	61*
COCCn1c(SCC(=O)Nc2cc(C)on2)nc2c(c1=O)SCC2	0	-3	15	2	-19	/	/
COCCNC(=O)c1cc(-c2ccc(-c3ccccc3)cc2)nc2ccccc12	-1	0	88*	41	-61	84*	46*
COc1ccc2c(c1)CN(C)S(=O)(=O)c1ccccc1-2	/	/	20	/	/	/	/
COc1ccc(C(=O)N/C(=C\c2ccc(SC)cc2)C(=O)NCCCn2ccnc2)cc1OC	1	4	34	-25	/	/	/
SMILES	Bfl-1 A1 inh	Beta cell apopt	Mdm2 MdmX PPI	CSC inhib	aSyn 5UTR inh	Mdm2-MdmX conf	FLuc counter
O=C(O)c1cccc(S(=O)(=O)N2CCN(S(=O)(=O)c3ccc4ccccc4c3)CC2)c1	/	/	9	/	/	/	/
COc1ccccc1-c1nnc(SCC(=O)c2c(N)n(C3CC3)c(=O)[nH]c2=O)o1	0	-3	31	-16	/	/	/
CCc1ccc(Nc2n[n+](-c3ccccc3)c(-c3ccc(N(CC)CC)cc3)s2)cc1	-1	108*	87*	34	-19	53*	44*
Cc1cc(C(=O)CCl)c(C)n1CCc1ccc(F)cc1	0	34	92*	56	4	62*	34
CN1CCN(c2ccc(NC(=O)c3ccc(-c4ccc(Br)cc4)o3)cc2)CC1	0	24	77*	-15	29	39	81*
CNC(=O)c1[nH]nc2c1CCc1ccccc1-2	1	-1	19	6	-31	/	/
CCOc1ccc(C(Nc2cccnc2)c2cc(Cl)c3cccnc3c2O)cc1 (stereo not given)	1	86*	64*	3	67*	65*	43*
CCCC(=O)NC(c1ccc(Cl)cc1)c1ccc2cccnc2c1O (stereo not given)	1	113*	78*	106*	47	84*	57*
COc1ccc(CC(=O)Nc2ccc(-c3noc(-c4cc(OC)c(OC)c(OC)c4)n3)cc2)cc1	0	/	50*	-1	/	52*	79*
Cn1cc([N+](=O)[O-])c(C(=O)Nc2ccc(C3CCCCC3)cc2)n1	-9	-15	59*	117*	45	27	154*
CCOc1ccc(NC(=O)CSc2ccc(-c3ccccn3)nn2)cc1	1	6	24	-6	-29	/	/
O=C(Nc1ccc(NC(=O)c2sc3ccccc3c2Cl)cc1)c1ccco1	0	-3	77*	4	-20	30	46*
CCn1c2c(c3cc(OCC(C)C)ccc31)CCCC2=O	3	-1	16	32	39	/	/
O=C(N/N=C/c1ccc(O)cc1)c1ccc(COc2cc(Cl)ccc2Cl)o1	0	6	61*	68	-33	24	/
COc1cc(NC(=O)c2cc3ccccc3o2)ccc1NC(=O)c1ccco1	0	-1	28	-9	-32	/	/
N#Cc1ccc(N/N=C/c2cn(-c3ccccc3)nc2-c2ccccc2)c([N+](=O)[O-])c1	1	87*	91*	56	22	5	/
Cc1ccc(C)c(CSC2=NCCN2S(=O)(=O)c2ccccc2)c1	0	6	31	-7	14	/	/
O=C(N/N=C/c1ccc(O)cc1)Nc1cccc2nsnc12	0	-37	71*	47	-73	66*	62*

Screening results: PubChem, several laboratories
